Only some compounds are listed: those with a hit (about 3.9% of all), similar ones and a draw of the others.
PHOSPHO1 block = PubChem AID 1565; Phosphoethanolamine/phosphocholine phosphatase (Homo sapiens), Q8TCT1; recombinant PHOSPHO1, absorbance phosphatase assay; inhibition, % at 13.3 µM; 1.1% of 290,000 active; in the data active = inhibition above about 60%
WT yeast gro inh = growth inhibition of WT strain, primary screen, mitochondrial fusion inhibitor project, WT and mutant strains, chemical genetic | inhibition, % at 10 µM | AID 1362, 2008 | 2.1% of 190,000 active | mitochondrial fusion phenotypic screen; in the data active = inhibition above about 58%; tested in S. cerevisiae
Platelet DG rel = inhibitors of platelet dense granule secretion, primary screen, cell-based, MLPCN, human platelets. human platelet-rich plasma, SFLLRN dense granule ATP release, luminescence. inhibition, %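 (compounds screened at 7.5 µM in platelet-rich plasma)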. 0.22% of 300,000 active;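 active = mean replicate score, as percent of positive control, at or above 50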
Rtt109 HAT inh = inhibitors of C. albicans Rtt109/Vps75 HAT, primary screen, biochemical, ThioGlo CoA-SH fluorescence, plate reader | 0.16% of 330,000 active | Histone acetyltransferase RTT109 (Candida albicans (strain SC5314 / ATCC MYA-2876)), … | inhibition, % at 34.9 µM | purified Rtt109/Vps75, 4 h;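 active = inhibition of at least 50% in every replicate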
Target sequence (Q5AAJ8 whole entry, looked up): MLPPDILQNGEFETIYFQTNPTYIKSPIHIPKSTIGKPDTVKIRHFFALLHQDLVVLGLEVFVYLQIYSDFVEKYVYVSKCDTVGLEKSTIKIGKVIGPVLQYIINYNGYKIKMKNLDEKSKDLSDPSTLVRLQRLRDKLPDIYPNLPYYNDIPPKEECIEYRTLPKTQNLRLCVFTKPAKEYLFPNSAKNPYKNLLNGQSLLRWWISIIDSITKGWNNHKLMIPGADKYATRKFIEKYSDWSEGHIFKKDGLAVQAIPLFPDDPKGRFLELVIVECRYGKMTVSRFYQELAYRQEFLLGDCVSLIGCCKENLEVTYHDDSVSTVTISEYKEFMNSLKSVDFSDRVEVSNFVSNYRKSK
SKKanGAS inh = S. pyogenes SKKanGAS growth inhibitors in kanamycin, primary screen, streptokinase expression inhibitor project, SKKanGAS strain, BacTiter-Glo luminescence. 6 h. inhibition, % at 7.5 µM. 1.3% of 300,000 active;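 active = mean replicate score, as percent of positive control median, at least 50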;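 note: strain carries kanamycin resistance gene driven by streptokinase promoter and grows in 40 µg/ml kanamycin; loss of luminescence reflects streptokinase promoter inhibition or plain growth inhibition; 0% = median of DMSO wells and 100% = positive control at its reference dose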
TPT1 inh = Candida albicans TPT1 enzyme inhibitors, primary screen, biochemical, fluorescence polarization; tRNA 2'-phosphotransferase TPT1 (Candida albicans SC5314); recombinant caTPT1, FP RNA substrate dephosphorylation; inhibition, % at 5 µM; 0.81% of 300,000 active;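 active = inhibition above the mean of all tested compounds plus 3 SD, set per screening campaign, cut at about 24% in these data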;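 note: plate controls were DMSO alone for no effect and ferristatin control at 100 nM for full effect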
* hit, by the source's call; ? = inconclusive; . = not tested or not shown; + = active, no number.

SMILES	PHOSPHO1 block	WT yeast gro inh	Platelet DG rel	Rtt109 HAT inh	SKKanGAS inh	TPT1 inh
CC1CCN(C(=O)/C=C/c2ccc(C(C)(C)C)cc2)CC1	0	62*	-1	35	19	3
Cc1ccc(NC(=O)c2cc(N3C(=O)C=CC3=O)ccc2N2CCOCC2)cc1	21	2	11	+	13	.
c1ccc(-c2ccccc2OCCCN2CCCCCC2)cc1	-151	14	-4	11	-5	-4
O=C1/C(=C/c2ccncc2)CCC/C1=C\c1ccncc1	-8	64*	4	9	11	.
Cc1cc(C)c2sc(N(CCN(C)C)C(=O)c3c(F)cccc3F)nc2c1	9	62*	-2	7	-11	-1
N#CC1=C(S)N(c2ccc(F)cc2)C(c2cccs2)NC1=O (centres undefined)	33	3	.	9	.	.
O=C(N/N=C/c1cc([N+](=O)[O-])ccc1O)c1cccc2cc[nH]c12	32	.	1	33	89*	-3
CC(=O)/C(=C/Nc1ccc(Oc2ccccc2)cc1)c1ccccc1	31	61*	-1	-1	2	-1
COc1ccc(C(=O)COC(=O)C2COc3ccccc3O2)cc1F (centres undefined)	.	.	.	10	.	.
COc1ccc(Cl)cc1NC(=O)CN(C)C(=O)CCNC(=O)c1ccccc1OC	.	.	.	-22	.	.
Cc1ccc2nc(CSc3nnc(Cc4cccs4)n3C3CCCCC3)cc(=O)n2c1	30	-10	-1	5	9	-1
Cc1c(-c2cccc(Cl)c2)nc2ccccc2c1C(=O)OC/C(O)=C(\C#N)c1nc2ccccc2[nH]1	25	-18	2	-4	58*	16
Cc1cccc(NC(=O)c2nc[nH]c2C(=O)N[C@@H](CCCCNC(=O)OC(C)(C)C)C(=O)OC(C)(C)C)c1	20	.	13	7	91*	-3
Cc1ccnc(NC(c2ccsc2)c2ccc3ccc(C)nc3c2O)c1 (centres undefined)	-95	-7	-5	.	93*	-1
Cc1ccnc(NS(=O)(=O)c2ccc(NS(=O)(=O)c3cc(Cl)ccc3Cl)cc2)n1	18	.	-22	-1	19	1
Nc1c(Cl)ncnc1N/N=C/c1ccc(O)cc1	15	.	72*	19	4	-4
CCc1ccc(S(=O)(=O)/N=C2\C=C(Nc3cccc(C(=O)O)c3)C(=O)c3ccccc32)cc1	46	.	-5	-6	106*	-8
Cc1[nH]n(C(N)=S)c(=O)c1N=Nc1ccccc1C(F)(F)F	.	.	4	8	24	-2
C=CCn1c(SCC(=O)O)nnc1-c1cccc(Cl)c1	-10	-12	0	-6	-3	-2
Nc1cc(=O)[nH]c(=S)n1-c1ccccc1	46	59*	2	-5	5	3
CCOc1cc2[nH]c(=S)n(C(C)C)c(=O)c2cc1OCC	71*	10	-1	0	-8	2
COc1ccc(NC(=O)CSc2nnc(-c3ccccc3)n2N)cc1	-1	1	7	59*	-2	2
COc1ccc(CCN2CC(C(=O)NCCc3ccccc3C(F)(F)F)CCC2=O)cc1 (centres undefined)	3	.	?	-6	-2	-4
CN(C)c1ccc(S(=O)(=O)N2CCCCC2)cc1NC(=O)CCNC(=O)c1ccc(Cl)cc1	.	.	.	-7	.	.
CC(C)COc1ccc(CSCCNC(=S)Nc2ccccc2)cc1	11	76*	-11	-2	22	1
SMILES	PHOSPHO1 block	WT yeast gro inh	Platelet DG rel	Rtt109 HAT inh	SKKanGAS inh	TPT1 inh
Cc1cc(CC(C)C)n(-c2nc3ccccc3c(=O)n2OCC(=O)N(C)C)n1	1	-4	.	2	.	-6
COc1ccccc1NC(=S)NNC(=O)c1ccc(O)cc1	71*	-4	13	-12	0	-3
Cc1ccc(S(=O)(=O)N2[C@@H](c3ccc(Cl)cc3)C(C(=O)O)=C[C@H]2C(C)(C)C)cc1	.	.	.	-13	.	.
CCc1nnc(NC(=O)CSc2nnc(-c3c[nH]c4ccccc34)n2CCOC)s1	60*	0	-7	-6	7	-7
c1cncc(-c2nn3c(Cn4cnc5ccccc54)nnc3s2)c1	69*	-5	-7	.	-1	-1
CC(=O)c1c(C)[nH]c(C(=O)NNC(=O)COc2cc(C)cc(C)c2)c1C	.	.	.	-13	.	.
COc1cccc(C(=O)Nc2nc(-c3ccccc3)c(-c3ccccc3)o2)c1	-2	74*	-4	-8	92*	2

Compound activity (PubChem)
